# Assay results: PubChem BioAssay (EPA / NIEHS)
# Activity calls are given as the source filed them. Rule for the calls: active = hit-call score of the fitted dose curve at least 0.9, where 1 is the maximum; inactive = score below 0.9.
# How the values were obtained:
# Settings in all cases: mRNA level, 48 h; actives raise or lower the signal
# [1] = read-out: MYC, MYC (gene 4609); assay: LTEA_HepaRG_MYC: Life Technologies and Expression Analysis (LTEA) Assay for MYC using HepaRG (AID 2283518)
# Method in brief: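 MYC transcript changes, up or down relative to 0.5% DMSO, from TaqMan qRT-PCR normalized to three housekeeping genes. Human HepaRG cultures received chemicals for 48 h at eight half-log concentrations up to 100 uM, in duplicate.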
# [2] = read-out: matrix metalloproteinase-3 (MMP3), MMP3 (gene 4314); assay: LTEA_HepaRG_MMP3: Life Technologies and Expression Analysis (LTEA) Assay for matrix metalloproteinase-3 (MMP3) using HepaRG (AID 2283519)
# Method in brief: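 qRT-PCR read-out of MMP3 mRNA (normalised to three housekeeping genes) in HepaRG liver cells after 48 h chemical exposure; 8-point half-log series, top 100 uM, 0.5% DMSO vehicle. Bidirectional curve fitting against DMSO baseline.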
# [3] = read-out: Paternally Expressed 10 (PEG10), PEG10 (gene 23089); assay: LTEA_HepaRG_PEG10: Life Technologies and Expression Analysis (LTEA) Assay for Paternally Expressed 10 (PEG10) using HepaRG (AID 2283520);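 for AC50: PEG10 transcript by qRT-PCR normalised to ACTB GAPDH and POLR2A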
# Method in brief: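 After 48 h exposure of differentiated HepaRG cells (0.5% DMSO vehicle, eight concentrations up to 100 uM, duplicates), PEG10 mRNA was measured by TaqMan qRT-PCR. Values were normalised to endogenous control genes and analysed bidirectionally against vehicle.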
# [4] = read-out: Nuclear factor NF-kappa-B p105 subunit (Homo sapiens) (UniProt P19838); assay: LTEA_HepaRG_NFKB1: Life Technologies and Expression Analysis (LTEA) Assay for Nuclear Factor Kappa B Subunit 1 (NFKB1) using HepaRG (AID 2283521)
# Method in brief: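 Differentiated human HepaRG cells were exposed for 48 h in serum-free induction medium to eight concentrations (top 100 uM, half-log steps, 0.5% DMSO), in duplicate. NFKB1 mRNA was measured by TaqMan qRT-PCR, normalized to ACTB/GAPDH/POLR2A, and fitted bidirectionally against DMSO.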
# [5] = read-out: Protein phosphatase 2A (PPP2R4), PTPA (gene 5524); assay: LTEA_HepaRG_PPP2R4: Life Technologies and Expression Analysis (LTEA) Assay for Protein phosphatase 2A (PPP2R4) using HepaRG (AID 2283522)
# Method in brief: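 Using HepaRG cultures maintained in 0.5% DMSO, chemicals are tested 48 h at up to 100 uM in duplicate. Induction or suppression of PPP2R4 mRNA, measured by qRT-PCR, is fitted bidirectionally against the vehicle baseline.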
# [6] = read-out: Phosphatase and tensin (PTEN), PTEN (gene 5728); assay: LTEA_HepaRG_PTEN: Life Technologies and Expression Analysis (LTEA) Assay for Phosphatase and tensin (PTEN) using HepaRG (AID 2283523)
# Method in brief: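 HepaRG, 48 h exposure, 8-pt half-log series from 100 uM top, 0.5% DMSO vehicle, duplicates. Readout: Fluidigm qRT-PCR of PTEN transcript; housekeeping normalization (ACTB, GAPDH, POLR2A). Gain or loss fitted relative to DMSO baseline.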
# [7] = read-out: solute carrier (SLC22A1), SLC22A1 (gene 6580); assay: LTEA_HepaRG_SLC22A1: Life Technologies and Expression Analysis (LTEA) Assay for solute carrier (SLC22A1) using HepaRG (AID 2283524)
# Method in brief: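 qRT-PCR readout (TaqMan, Fluidigm arrays) of SLC22A1 transcript, normalized to three housekeeping genes; bidirectional curve fit relative to 0.5% DMSO vehicle. Differentiated human HepaRG cells, 48 h chemical exposure, top concentration 100 uM, half-log steps, eight points.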
# [8] = read-out: Pyruvate Dehydrogenase Kinase 4 (PDK4), PDK4 (gene 5166); assay: LTEA_HepaRG_PDK4: Life Technologies and Expression Analysis (LTEA) Assay for Pyruvate Dehydrogenase Kinase 4 (PDK4) using HepaRG (AID 2283525)
# Method in brief: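 HepaRG (human liver line), 48 h chemical exposure, 8-pt half-log CRC top 100 uM, 0.5% DMSO vehicle, duplicates. Readout: TaqMan qRT-PCR of PDK4 mRNA, housekeeping-normalized; gain/loss fit relative to DMSO baseline.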
# [9] = read-out: NAD(P)H dehydrogenase [quinone] 1 (NQO1), NQO1 (gene 1728); assay: LTEA_HepaRG_NQO1: Life Technologies and Expression Analysis (LTEA) Assay for NAD(P)H dehydrogenase [quinone] 1 (NQO1) using HepaRG (AID 2283526)
# Method in brief: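 In this assay, gene expression is read by qRT-PCR after 48 h exposure of HepaRG cells to eight concentrations (max 100 uM, half-log) in 0.5% DMSO. Each chemical runs in duplicate, and activity is scored relative to vehicle.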
# [10] = read-out: Nuclear factor erythroid 2-related factor 2 (Homo sapiens) (UniProt Q16236); assay: LTEA_HepaRG_NFE2L2: Life Technologies and Expression Analysis (LTEA) Assay for Nuclear factor erythroid 2-related factor 2 (NFE2L2) Transcription Factor using HepaRG (AID 2283527);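 for outcome: TaqMan qRT-PCR transcript level normalised to ACTB GAPDH and POLR2A housekeeping genes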
# Method in brief: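 HepaRG, 48 h dosing, 8-pt half-log series from 100 uM in 0.5% DMSO, duplicates. Read-out: NFE2L2 mRNA by qRT-PCR (ACTB/GAPDH/POLR2A normalization). Bidirectional curve fit vs DMSO baseline.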
# [11] = read-out: succinate dehydrogenase complex iron sulfur subunit B (SDHB), SDHB (gene 6390); assay: LTEA_HepaRG_SDHB: Life Technologies and Expression Analysis (LTEA) Assay for succinate dehydrogenase complex iron sulfur subunit B (SDHB) using HepaRG (AID 2283528)
# Method in brief: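 HepaRG, 48 h exposure, 8-pt half-log series from 100 uM in 0.5% DMSO, duplicates. Readout: SDHB mRNA by Fluidigm qRT-PCR vs housekeeping genes; bidirectional fit relative to DMSO.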
# [12] = read-out: solute carrier (SLCO1B1), SLCO1B1 (gene 10599); assay: LTEA_HepaRG_SLCO1B1: Life Technologies and Expression Analysis (LTEA) Assay for solute carrier (SLCO1B1) using HepaRG (AID 2283530)
# Method in brief: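 SLCO1B1 transcript levels were quantified by TaqMan qRT-PCR using three housekeeping genes for normalization. This followed 48 h chemical exposure (100 uM top, half-log, 8 points, 0.5% DMSO) of HepaRG liver cells, with gain or loss fitted relative to DMSO.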
# [13] = read-out: sulfotransferase 2A1 (SULT2A1), SULT2A1 (gene 6822); assay: LTEA_HepaRG_SULT2A1: Life Technologies and Expression Analysis (LTEA) Assay for sulfotransferase 2A1 (SULT2A1) using HepaRG (AID 2283531)
# Method in brief: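 Expression change of SULT2A1, by qRT-PCR with three housekeeping-gene normalization, was scored bidirectionally versus DMSO. Cells: differentiated HepaRG, dosed in duplicate for 48 h across 8 points, highest 100 µM, half-log dilution, 0.5% DMSO.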
# [14] = read-out: Transforming Growth Factor (TGFA), TGFA (gene 7039); assay: LTEA_HepaRG_TGFA: Life Technologies and Expression Analysis (LTEA) Assay for Transforming Growth Factor (TGFA) using HepaRG (AID 2283532)
# Method in brief: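 qRT-PCR read-out of TGFA transcript, normalized to three housekeeping genes, fitted bidirectionally against 0.5% DMSO baseline. Human HepaRG cultures received chemicals for 48 h at eight half-log concentrations, top 100 uM.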
# [15] = read-out: TIMP1, TIMP1 (gene 7076); assay: LTEA_HepaRG_TIMP1: Life Technologies and Expression Analysis (LTEA) Assay for TIMP1 using HepaRG (AID 2283534)
# Method in brief: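 Bidirectional change in TIMP1 transcript versus 0.5% DMSO, measured by TaqMan qRT-PCR with three housekeeping genes for normalization. HepaRG human liver cells dosed 48 h in duplicate, top concentration 100 uM with half-log dilutions.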
# [16] = read-out: Tumor necrosis factor receptor 1 (TNFRSF1A), TNFRSF1A (gene 7132); assay: LTEA_HepaRG_TNFRSF1A: Life Technologies and Expression Analysis (LTEA) Assay for Tumor necrosis factor receptor 1 (TNFRSF1A) using HepaRG (AID 2283535)
# Method in brief: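 mRNA measured by qRT-PCR (TaqMan, Fluidigm arrays) against ACTB/GAPDH/POLR2A housekeepers after 48 h chemical exposure of HepaRG cells. Top concentration 100 uM, half-log 8-point series, duplicates; vehicle 0.5% DMSO, both fit directions.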
# [17] = read-out: Thyroid Hormone Responsive (THRSP), THRSP (gene 7069); assay: LTEA_HepaRG_THRSP: Life Technologies and Expression Analysis (LTEA) Assay for Thyroid Hormone Responsive (THRSP) using HepaRG (AID 2283536)
# Method in brief: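 qRT-PCR read-out (Fluidigm TaqMan), housekeeping-normalized (ACTB/GAPDH/POLR2A). HepaRG, 48 h chemical exposure, 8-pt half-log series from 100 uM in 0.5% DMSO, duplicates. Bidirectional curve fit vs 0.5% DMSO baseline.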
# [18] = read-out: Cellular tumor antigen p53 (Homo sapiens) (UniProt P04637); assay: LTEA_HepaRG_TP53: Life Technologies and Expression Analysis (LTEA) Assay for Tumor Protein P53 (TP53) using HepaRG (AID 2283537)
# Method in brief: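 HepaRG, 48 h exposure, top 100 uM, half-log 8-point, 0.5% DMSO vehicle, duplicates. Read: TP53 mRNA by TaqMan qRT-PCR, normalised to ACTB/GAPDH/POLR2A; bidirectional fit vs DMSO.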
# [19] = read-out: Transforming Growth Factor (TGFB1), TGFB1 (gene 7040); assay: LTEA_HepaRG_TGFB1: Life Technologies and Expression Analysis (LTEA) Assay for Transforming Growth Factor (TGFB1) Transporter using HepaRG (AID 2283533)
# Method in brief: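 TGFB1 transcript measured by qRT-PCR with normalisation to three housekeeping genes (ACTB, GAPDH, POLR2A); human HepaRG line treated in duplicate for 48 hr with an 8-point series topping at 100 uM, 0.5% DMSO vehicle, bidirectionally fitted.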
# [20] = read-out: Signal transducer and activator of transcription 3 (Homo sapiens) (UniProt P40763); assay: LTEA_HepaRG_STAT3: Life Technologies and Expression Analysis (LTEA) Assay for Signal transducer and activator of transcription (STAT3) using HepaRG (AID 2283529)
# Method in brief: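 HepaRG, 48 h exposure, 8-pt half-log series (top 100 uM), 0.5% DMSO vehicle, duplicates. Readout: STAT3 transcript by Fluidigm qRT-PCR, housekeeping-normalized; bidirectional fit vs DMSO baseline.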
# Nuclear factor erythroid 2-related factor 2 (Homo sapiens), sequence (Q16236 whole entry, looked up): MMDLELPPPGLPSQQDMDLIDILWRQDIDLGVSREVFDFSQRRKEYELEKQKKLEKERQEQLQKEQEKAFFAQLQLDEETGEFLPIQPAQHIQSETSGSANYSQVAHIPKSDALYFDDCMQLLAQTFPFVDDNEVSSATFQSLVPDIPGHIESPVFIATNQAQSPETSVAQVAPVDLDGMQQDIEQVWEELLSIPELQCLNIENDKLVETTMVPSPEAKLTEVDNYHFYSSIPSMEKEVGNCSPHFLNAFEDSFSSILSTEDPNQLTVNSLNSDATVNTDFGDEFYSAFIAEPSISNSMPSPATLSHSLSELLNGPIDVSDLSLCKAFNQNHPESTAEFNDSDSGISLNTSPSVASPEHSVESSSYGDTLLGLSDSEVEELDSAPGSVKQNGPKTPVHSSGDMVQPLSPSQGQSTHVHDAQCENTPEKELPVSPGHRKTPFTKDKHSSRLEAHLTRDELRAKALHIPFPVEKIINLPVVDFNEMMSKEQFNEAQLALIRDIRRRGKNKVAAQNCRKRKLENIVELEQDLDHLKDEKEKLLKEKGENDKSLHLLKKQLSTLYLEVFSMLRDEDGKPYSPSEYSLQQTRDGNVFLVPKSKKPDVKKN
# Nuclear factor NF-kappa-B p105 subunit (Homo sapiens), sequence (P19838 whole entry, looked up): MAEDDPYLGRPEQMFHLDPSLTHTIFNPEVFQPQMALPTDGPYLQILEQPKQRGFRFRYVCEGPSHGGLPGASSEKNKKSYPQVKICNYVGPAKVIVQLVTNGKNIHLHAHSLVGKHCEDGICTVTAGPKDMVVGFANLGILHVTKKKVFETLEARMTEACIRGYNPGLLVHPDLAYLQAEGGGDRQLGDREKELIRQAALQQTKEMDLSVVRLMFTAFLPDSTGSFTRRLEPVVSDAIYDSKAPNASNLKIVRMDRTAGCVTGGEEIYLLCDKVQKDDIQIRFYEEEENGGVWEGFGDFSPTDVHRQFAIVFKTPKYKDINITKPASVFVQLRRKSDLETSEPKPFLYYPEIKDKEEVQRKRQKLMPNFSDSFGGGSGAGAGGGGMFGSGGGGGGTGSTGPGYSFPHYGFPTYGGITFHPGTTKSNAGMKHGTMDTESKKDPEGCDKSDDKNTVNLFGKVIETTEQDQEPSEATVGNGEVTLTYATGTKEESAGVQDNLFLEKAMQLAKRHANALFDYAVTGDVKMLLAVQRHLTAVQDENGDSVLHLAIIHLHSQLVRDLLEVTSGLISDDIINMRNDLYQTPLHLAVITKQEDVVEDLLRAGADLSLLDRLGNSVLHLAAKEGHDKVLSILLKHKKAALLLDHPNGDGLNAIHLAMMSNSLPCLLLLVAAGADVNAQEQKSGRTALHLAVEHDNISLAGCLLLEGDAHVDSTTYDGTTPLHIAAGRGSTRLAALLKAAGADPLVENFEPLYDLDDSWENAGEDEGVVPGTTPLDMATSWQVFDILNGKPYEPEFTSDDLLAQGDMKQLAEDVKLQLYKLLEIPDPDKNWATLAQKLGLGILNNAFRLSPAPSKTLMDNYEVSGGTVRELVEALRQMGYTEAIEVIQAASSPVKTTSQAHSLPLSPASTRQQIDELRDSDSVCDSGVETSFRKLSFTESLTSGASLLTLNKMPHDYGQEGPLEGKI
# Cellular tumor antigen p53 (Homo sapiens), sequence (P04637 whole entry, looked up): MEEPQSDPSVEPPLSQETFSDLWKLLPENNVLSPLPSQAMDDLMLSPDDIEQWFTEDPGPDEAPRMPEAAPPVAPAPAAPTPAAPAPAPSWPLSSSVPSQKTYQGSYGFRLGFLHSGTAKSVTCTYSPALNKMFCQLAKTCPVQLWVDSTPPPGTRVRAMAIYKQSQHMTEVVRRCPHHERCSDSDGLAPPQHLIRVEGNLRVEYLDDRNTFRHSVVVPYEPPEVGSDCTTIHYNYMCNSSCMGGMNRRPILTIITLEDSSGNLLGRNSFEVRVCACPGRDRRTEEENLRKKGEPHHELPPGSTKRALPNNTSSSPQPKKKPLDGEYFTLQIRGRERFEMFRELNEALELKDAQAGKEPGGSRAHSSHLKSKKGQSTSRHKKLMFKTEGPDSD
# Signal transducer and activator of transcription 3 (Homo sapiens), sequence (P40763 whole entry, looked up): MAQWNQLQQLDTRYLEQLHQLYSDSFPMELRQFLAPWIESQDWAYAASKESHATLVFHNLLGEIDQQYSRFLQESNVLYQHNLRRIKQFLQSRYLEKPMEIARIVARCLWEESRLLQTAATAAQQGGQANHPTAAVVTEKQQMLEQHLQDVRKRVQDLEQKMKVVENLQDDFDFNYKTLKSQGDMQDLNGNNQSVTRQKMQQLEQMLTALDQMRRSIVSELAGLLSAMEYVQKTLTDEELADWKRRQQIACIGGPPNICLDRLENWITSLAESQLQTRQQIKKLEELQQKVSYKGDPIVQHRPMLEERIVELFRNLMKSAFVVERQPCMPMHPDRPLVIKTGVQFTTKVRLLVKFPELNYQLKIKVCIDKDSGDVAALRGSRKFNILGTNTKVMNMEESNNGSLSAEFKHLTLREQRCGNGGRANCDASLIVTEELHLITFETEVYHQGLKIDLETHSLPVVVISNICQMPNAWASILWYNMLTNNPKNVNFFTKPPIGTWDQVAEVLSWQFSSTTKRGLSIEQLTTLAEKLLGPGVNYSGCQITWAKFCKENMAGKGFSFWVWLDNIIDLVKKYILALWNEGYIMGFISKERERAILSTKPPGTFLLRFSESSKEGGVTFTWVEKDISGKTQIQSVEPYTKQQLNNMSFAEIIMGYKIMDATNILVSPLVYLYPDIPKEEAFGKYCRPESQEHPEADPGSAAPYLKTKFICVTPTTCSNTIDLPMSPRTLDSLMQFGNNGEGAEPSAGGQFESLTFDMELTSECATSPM
structure (smiles),measurement,setting,value
NC(=O)N(O)[C@@H]1C=C[C@H](Oc2cccc(Oc3ccc(F)cc3)c2)C1,AC50,[1],72.7 µM (active)
same,AC50,[2],85.9 µM (active)
same,AC50,[3],5.31 µM (active)
same,AC50,[4],74.4 µM (active)
same,outcome,[5],inactive
same,outcome,[6],inactive
same,AC50,[7],63.6 µM (active)
same,AC50,[8],50 µM (active)
same,outcome,[9],inactive
same,AC50,[10],81.9 µM (active)
same,outcome,[11],inactive
same,AC50,[12],86.1 µM (active)
same,AC50,[13],76.5 µM (active)
same,AC50,[14],76.2 µM (active)
same,outcome,[15],inactive
same,outcome,[16],inactive
same,outcome,[17],inactive
same,AC50,[18],50 µM (active)
CCC(C)(C)C1CCC(O)CC1 (stereo not given),outcome,[1],inactive
same,outcome,[2],inactive
same,outcome,[3],inactive
same,outcome,[4],inactive
same,outcome,[5],inactive
same,outcome,[6],inactive
same,outcome,[7],inactive
same,outcome,[8],inactive
same,outcome,[9],inactive
same,outcome,[10],inactive
same,outcome,[11],inactive
same,outcome,[12],inactive
same,outcome,[13],inactive
same,outcome,[14],inactive
same,outcome,[19],inactive
same,outcome,[15],inactive
same,outcome,[16],inactive
same,outcome,[17],inactive
same,outcome,[18],inactive
CCc1nn(C2CCCCC2)c2cc(C3(C#N)CCC(C(=O)O)CC3)ccc12 (stereo not given),AC50,[1],50 µM (active)
same,outcome,[2],inactive
same,AC50,[3],12.8 µM (active)
same,outcome,[4],inactive
same,AC50,[5],11.4 µM (active)
same,outcome,[6],inactive
same,AC50,[7],72.6 µM (active)
same,AC50,[8],33.6 µM (active)
same,outcome,[9],inactive
same,AC50,[10],50 µM (active)
same,outcome,[11],inactive
same,outcome,[20],inactive
same,AC50,[12],56.2 µM (active)
same,AC50,[13],80.4 µM (active)
same,AC50,[14],65.5 µM (active)
same,outcome,[16],inactive
same,AC50,[17],79.3 µM (active)
same,AC50,[18],50 µM (active)
